Results taken from the supplement of paper PMC6555819.

How the values were obtained:
Assay in all cases: PBM binding z-score (relative to random genomic background probes); higher = stronger binding; sequences stand for … in GC…GCGATTGACAGCGTAGAATGAAGG
[1] = system: FXR:RXRa (NR concentration 270 nM, RXRa partner concentration 90 nM)
How it was run: (§1)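 Custom Agilent 4×180K protein-binding microarrays carried double-stranded probes, each with a 34-nt variable region. These regions held direct-repeat seeds, single-nucleotide variants, half-site ablations and random human genomic background sequences. Ligand-free nuclear receptor dimers were incubated on the arrays for 1 h, antibodies against each partner (one per run) detected binding, and scanned fluorescence was regression-normalized. Binding z-scores take the random background probes as reference.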

[2] = system: LXRa:RXRa (NR concentration 270 nM, RXRa partner concentration 90 nM)
How it was run: as §1

[3] = system: LXRa homodimer (NR concentration 270 nM)
How it was run: as §1

[4] = system: LXRb:RXRa (NR concentration 270 nM, RXRa partner concentration 90 nM)
How it was run: as §1

[5] = system: LXRb homodimer (NR concentration 270 nM)
How it was run: as §1

[6] = system: PPARa:RXRa (NR concentration 270 nM, RXRa partner concentration 90 nM)
How it was run: as §1

[7] = system: PPARg:RXRa (NR concentration 180 nM, RXRa partner concentration 90 nM)
How it was run: as §1

[8] = system: PPARg:RXRa 270nM:90nM, anti-RXR (NR concentration 270 nM, RXRa partner concentration 90 nM)
How it was run: as §1

[9] = system: PPARg:RXRa 30nM:10nM, anti-RXR (NR concentration 30 nM, RXRa partner concentration 10 nM)
How it was run: as §1

[10] = system: PPARg:RXRa 90nM:30nM, anti-RXR (NR concentration 90 nM, RXRa partner concentration 30 nM)
How it was run: as §1

[11] = system: PPARg:RXRa DBDmut IVT, anti-RXR (DBD mutation: RXRa K156A/R161A, NR concentration 270 nM, RXRa partner concentration 90 nM)
How it was run: as §1

[12] = system: PPARg:RXRa IVT, anti-PPARg (NR concentration 270 nM, RXRa partner concentration 90 nM)
How it was run: as §1

[13] = system: PPARg DBDmut:RXRa IVT, anti-PPARg (DBD mutation: PPARg1 K132A/R137A, NR concentration 270 nM, RXRa partner concentration 90 nM)
How it was run: as §1

[14] = system: PPARg DBDmut IVT, anti-PPARg (DBD mutation: PPARg1 K132A/R137A, NR concentration 270 nM)
How it was run: as §1

[15] = system: PPARg homodimer (NR concentration 180 nM)
How it was run: as §1

[16] = system: PXR:RXRa (NR concentration 270 nM, RXRa partner concentration 90 nM)
How it was run: as §1

[17] = system: PXR homodimer (NR concentration 270 nM)
How it was run: as §1

[18] = system: RARa:RXR (NR concentration 270 nM, RXRa partner concentration 90 nM)
How it was run: as §1

[19] = system: RARa homodimer (NR concentration 270 nM)
How it was run: as §1

[20] = system: RARb:RXRa (NR concentration 270 nM, RXRa partner concentration 90 nM)
How it was run: as §1

Sequence | PBM binding z-score [1] | PBM binding z-score [2] | PBM binding z-score [3] | PBM binding z-score [4] | PBM binding z-score [5] | PBM binding z-score [6] | PBM binding z-score [7] | PBM binding z-score [8] | PBM binding z-score [9] | PBM binding z-score [10] | PBM binding z-score [11] | PBM binding z-score [12] | PBM binding z-score [13] | PBM binding z-score [14] | PBM binding z-score [15] | PBM binding z-score [16] | PBM binding z-score [17] | PBM binding z-score [18] | PBM binding z-score [19] | PBM binding z-score [20]
CGTCAAAGTTCAAGGTAACGTAGCAGAAAGCAGC | 6.17 | 5.74 | 2.69 | 3.38 | 0.96 | 4.55 | 4.28 | 5.21 | 2.09 | 4.31 | 0.831 | 2.13 | 0.429 | 0.415 | 4.56 | 4.44 | 3.02 | 3.64 | 2.42 | 5.1
ATACCAAGGTGATCGTGAGGTCGTTGAGACTAAC | 1.86 | 1.27 | 0.536 | 0.968 | 0.251 | 1.55 | 0.356 | 0.352 | -0.174 | -0.0872 | 0.478 | 1.15 | 0.272 | -0.217 | 0.626 | 2.93 | 1.28 | 1.91 | 0.197 | 1.39
ATCTCTAGGTAATGATAGTTCAGTGAATGCAAAT | 0.391 | 3.56 | 0.99 | 0.864 | 0.755 | 0.625 | 0.774 | 0.986 | 0.371 | 0.513 | 2.25 | 2.17 | 1.1 | 1.74 | 1.21 | 1.12 | 0.747 | 0.583 | 0.965 | 0.694
ATCTCGAGGTAAAGATAGTTCAGTGAATGCAAAT | 0.198 | 5.34 | 0.132 | 1.62 | 0.118 | 0.727 | 0.145 | 0.25 | 0.14 | 0.23 | -0.0258 | 0.54 | 0.0992 | 0.266 | 0.0262 | 2.22 | 0.66 | 0.499 | -0.0875 | 0.896
GCTATTAGTAGAAAGGGCAACCGAATGATTCTCG | -0.219 | 0.182 | -0.00158 | 0.187 | -0.195 | 1.42 | 2.17 | 3.71 | 1.81 | 3.54 | 0.164 | 0.803 | 0.319 | 0.449 | 1.28 | 0.256 | -0.0739 | 0.703 | 1.09 | 1.96
TAGCCGAGGTCATGCGGGCCAGTATAGTGTCGGC | 7.46 | 5.94 | 1.69 | 4.64 | 1 | 6.24 | 6 | 6.15 | 2.74 | 4.56 | 1.88 | 4.29 | 1.82 | 0.598 | 2.81 | 5.79 | 2.14 | 6.18 | 0.453 | 5.17
